# Screening results from PubChem BioAssay.
# BJeLR lethal = BJeLR cell viability loss. BJeLR (HRASV12) viability, CellTiter-Glo ATP luminescence, 48 h. inhibition, % (concentration not given with the values). 0.17% of 300,000 active. AID 1554; in the data active = inhibition above about 50%
# GDH-TPI counter-1 = GDH-TPI coupled enzyme inhibition counter-screen; GDH-TPI coupled enzyme counterscreen, NADH absorbance; inhibition, % at 4.8 µM; 1.2% of 360,000 active; AID 588335; in the data active = inhibition above about 30%;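 note: 0% = DMSO wells and 100% = wells lacking the enzyme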
# FBA Mtb inh = Mtb fructose-bisphosphate aldolase inhibition | purified M. tuberculosis FBA, fluorescence read-out | inhibition, % at 1 µM | 2.3% of 360,000 active | AID 588726;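 note: 0% = vehicle and 100% = reference inhibitor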
# RecA intein inh = blocks M. tuberculosis RecA intein splicing; inhibition, % (test concentration not listed); cell-free RecA intein splicing, fluorescence; AID 2221; 0.75% of 290,000 active; in the data active = inhibition above about 30%;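 note: 0% = vehicle wells and 100% = reference inhibitor control wells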
# Target sequence (P9WHJ3 whole entry, looked up): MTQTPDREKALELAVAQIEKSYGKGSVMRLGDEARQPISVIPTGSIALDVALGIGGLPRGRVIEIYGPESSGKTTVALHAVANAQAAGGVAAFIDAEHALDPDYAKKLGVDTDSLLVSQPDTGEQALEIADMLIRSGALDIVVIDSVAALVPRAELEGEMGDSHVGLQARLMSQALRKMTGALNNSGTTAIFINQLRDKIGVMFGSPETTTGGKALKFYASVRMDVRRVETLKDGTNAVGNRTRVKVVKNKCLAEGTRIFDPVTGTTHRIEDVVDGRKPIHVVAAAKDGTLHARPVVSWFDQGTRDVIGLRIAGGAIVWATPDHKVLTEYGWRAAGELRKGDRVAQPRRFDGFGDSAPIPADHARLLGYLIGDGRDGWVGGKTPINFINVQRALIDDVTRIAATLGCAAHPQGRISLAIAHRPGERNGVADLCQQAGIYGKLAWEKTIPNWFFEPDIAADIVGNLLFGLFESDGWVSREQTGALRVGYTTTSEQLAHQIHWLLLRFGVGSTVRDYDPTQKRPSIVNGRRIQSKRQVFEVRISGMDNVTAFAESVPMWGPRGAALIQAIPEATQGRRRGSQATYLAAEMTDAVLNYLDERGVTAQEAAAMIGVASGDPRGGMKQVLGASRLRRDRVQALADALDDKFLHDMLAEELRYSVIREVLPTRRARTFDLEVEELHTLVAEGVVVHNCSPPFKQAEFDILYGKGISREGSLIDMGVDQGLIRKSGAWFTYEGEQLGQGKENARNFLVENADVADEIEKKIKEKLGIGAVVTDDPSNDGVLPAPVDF
# PrPC surface inh = inhibitors of human cell surface prion protein PrPC. P04156. TR-FRET read-out. 0.43% of 370,000 active. inhibition, % at 13.8 µM; in the data active = inhibition above about 24%; note: 0% = median of the test wells and 100% = reference compound wells
# Mtb FBA inh conf = confirmation of M. tuberculosis fructose-bisphosphate aldolase inhibitors. shares compounds with FBA Mtb inh. 78% of 5,600 active. AID 651616. inhibition, % at 1 µM. purified M. tuberculosis FBA, fluorescence read-out;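 note: 0% = vehicle wells and 100% = reference inhibitor wells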
# GDH-TPI counter-2 = counter-screen for M. tuberculosis FBA inhibitors: GDH-TPI coupled enzyme inhibition; shares compounds with FBA Mtb inh; GDH-TPI coupled enzyme counterscreen, fluorescence; inhibition, % at 1 µM; 81% of 5,600 active; AID 652141; in the data active = inhibition above about 10%
# Numbers without * were called inactive; . = no result given; + = active, no number. In the library only some 4.2% were active in any assay of this set; here they are far more common. Cut-off read from the data, not from the text of the source, unless noted: active = inhibition above about 27%; inactive = the rest.
SMILES,BJeLR lethal,GDH-TPI counter-1,FBA Mtb inh,RecA intein inh,PrPC surface inh,Mtb FBA inh conf,GDH-TPI counter-2
COC(=O)[C@]12C[C@H](CC(=O)N3CCN(C(=O)c4ccco4)CC3)C(=O)N(CCc3ccc(OC)c(OC)c3)C1=C[C@H](C(C)C)O[C@@H]2C1CC1,.,.,.,.,-2.9,.,.
CCCCCCCCN1C(=O)N2Cc3cc(OC)ccc3C2CS1(=O)=O (stereo not given),.,.,.,.,4.2,.,.
COc1ccc(NC(=O)C2(C)Cc3c(-c4ccc5c(c4)OCO5)ccnc3O2)cn1 (stereo not given),.,-3.5,42.2*,.,8.1,168.6*,123.8*
O=C(Nc1ccc(F)cc1)OCc1cn(Cc2ccccc2F)nn1,.,.,.,.,3.4,.,.
CCn1cc(CCC(=O)O)c(C)n1,-2.7,2.2,-0.3,-1.0,7.0,.,.
COC(=O)[C@]12C[C@H](CC(=O)N3CCN(C(=O)C4CC4)CC3)C(=O)N(CCC3=CCCCC3)C1=C[C@H](C1CCCC1)O[C@@H]2C,.,.,.,.,-4.7,.,.
O=c1[nH]cnc2sc3c(c12)CCN(Cc1ccccc1)C3,8.7,14.7,47.4*,-35.0,-4.8,121.6*,94.1*
CCCCNS(=O)(=O)/C=C/c1ccccc1CNC(=O)OC(C)(C)C,.,.,.,.,7.3,.,.
CNC[C@H]1OCc2cnnn2CCCC(=O)N([C@@H](C)CO)C[C@@H]1C,.,.,.,.,2.5,.,.
Cc1ccccc1CC1(CO)CCCN(C(=O)CCCN2CCCCC2=O)C1 (stereo not given),5.6,2.5,29.2*,2.0,-4.7,23.8,23.1*
CCCCCCCCN1C(=O)[C@@H](CC(=O)N2CCC(c3ccccc3)CC2)C[C@@]2(C(=O)OC)C1=C[C@H](C(C)C)O[C@@H]2C1CC1,.,.,.,.,-2.1,.,.
CCn1cc(-c2ccnc3cc(C(=O)O)nn23)c(C)n1,2.0,11.9,84.1*,-12.2,-1.8,76.0*,58.1*
CC(c1cc(F)ccc1O)c1c[nH]c2ccccc12 (stereo not given),.,.,.,.,-6.5,.,.
CCOC(=O)CC(=O)CSc1nc(-c2cccnc2)ccc1C#N,-4.8,26.1,38.3*,-33.9,-10.8,+,+
COCCCNC(=S)NCCCNc1nc2cc3c(cc2cc1C#N)OCO3,-8.8,11.6,72.3*,-111.1,2.8,15.4,5.8
CN1CCN(C(=O)CCN2C(=O)S/C(=C/c3ccc(Cl)cc3)C2=O)CC1,.,21.9,0.5,5.0,-8.4,.,.
Cc1cc(C)c2nc(-c3ccccn3)cc(C(=O)NCc3ccc(S(N)(=O)=O)cc3)c2c1,-5.9,6.3,49.5*,.,16.4,8.3,0.4
COc1ccc(N2C(=O)c3n[nH]c(C(C)C)c3C2c2ccc(F)cc2)cc1 (stereo not given),.,.,.,.,1.6,.,.
COC(=O)C1=C(C)N(Cc2ccc(C(F)(F)F)cc2)C(=NCC2CC2)NC1c1cccc(Cl)c1 (stereo not given),.,.,.,.,-10.9,.,.
Cc1c(NS(=O)(=O)c2cc3c(cc2Br)CCN3C(=O)C2CC2)c(=O)n(-c2ccccc2)n1C,.,.,.,.,-4.3,.,.
O=c1cc(CSc2nc3ccccc3c(=O)[nH]2)c2ccc(O)cc2o1,4.1,21.0,28.3*,-1.0,-1.5,101.7*,74.9*
COc1ccc(NC(=O)c2cc3cc(OC)ccc3oc2=O)cc1,-1.2,5.3,-0.1,.,-1.6,.,.
O=C(c1ccc2c(=O)n(-c3ccccc3)c(=O)[nH]c2c1)N1CCN(c2ccc(F)cc2)CC1,13.5,2.7,0.1,0.0,-7.1,.,.
Cc1cccc(Cn2cc(CN3CC(N(C)CCCOC(=O)c4cc(C)cc(C)c4)CS3(=O)=O)nn2)c1 (stereo not given),.,.,.,.,-3.2,.,.
COc1ccc(/C=C/C(=O)O)cc1,.,0.7,4.2,.,3.1,.,.
SMILES,BJeLR lethal,GDH-TPI counter-1,FBA Mtb inh,RecA intein inh,PrPC surface inh,Mtb FBA inh conf,GDH-TPI counter-2
CC1CCN(CC(CS(=O)(=O)c2ccc([N+](=O)[O-])cc2)N2CCC(C)CC2)CC1 (stereo not given),32.7,10.1,55.0*,0.6,-16.1,74.1*,59.6*
Cc1cccc2c1-c1sc(C(=O)Nc3cccnc3)cc1CO2,4.9,-0.9,100.7*,-16.3,-12.6,1.1,-4.0
COc1ccc(OC)c(/C=N/NC(=O)C(O)c2ccccc2)c1 (stereo not given),-1.7,14.7,101.0*,-3.5,-4.3,82.5*,62.4*
CCOC(=O)C1CCCN(c2oc(-c3ccc(F)cc3)nc2C#N)C1 (stereo not given),-4.9,3.1,30.4*,7.5,2.5,+,196.9*
Cc1cnc2cc(Cl)ccc2c1SCC(=O)O,-0.3,12.3,3.1,0.9,-1.7,.,.
Cn1cc(-c2cccc(C(F)(F)F)c2)cc(C#N)c1=O,6.4,16.4,45.6*,-2.8,-0.1,93.9*,61.8*
COc1ccc(NC(=O)C2(C)Cc3c(-c4ccc(NC(C)=O)cc4)ccnc3O2)cc1 (stereo not given),.,-8.0,0.6,.,-5.2,.,.
OCCCNc1cc(-c2ccccc2)nc2cc(-c3ccc(F)cc3)nn12,-11.2,14.7,58.9*,-7.9,21.1,102.0*,77.5*
O=C(Cc1cccs1)Nc1cccc(-c2nc3cc4ccccc4cc3[nH]2)c1,16.1,21.8,55.8*,2.8,4.4,-4.9,-4.2
CCCCS(=O)(=O)N1CCCc2nc(-c3ccccc3)ccc21,.,.,.,.,-4.1,.,.
CC(=O)CC[C@@H]1CC[C@]2(CCCN(S(=O)(=O)C3CCCCC3)C2)O1,.,.,.,.,-7.1,.,.
Cc1ccc(-c2cc(C(=O)NCCN3CCOCC3)c3ccccc3n2)o1,-12.6,22.7,42.8*,-60.7,-4.3,119.7*,89.5*
CCN1CCN(C(=O)c2ccc3nc(-c4ccccc4)c(-c4ccccc4)nc3c2)CC1,3.2,24.6,44.1*,2.0,-8.4,128.8*,91.0*
O=C(/C=C/c1ccco1)OCn1nnc2ccccc2c1=O,7.9,-1.9,-0.5,5.7,-2.7,.,.
Cc1ccn2c(=O)c(C(=O)O)cnc2c1,-4.8,33.8*,92.4*,-1.9,0.5,92.5*,83.1*
COc1cc2[nH]c3c(=O)n(CCN(C(C)C)C(C)C)cnc3c2cc1OC,3.7,14.3,55.2*,1.7,-12.0,5.8,2.1
O=c1cc(C(F)(F)F)c2cc3c4c(c2o1)CCCN4CCC3,3.8,0.7,12.9,-74.9,-3.5,.,.
CCCCCCCC[n+]1cccc2c3ccccc3ccc21,33.8,-3.1,67.0*,3.0,6.2,65.1*,41.9*
O=C(NCc1ccccc1)[C@H]1CCCN1C(=O)[C@H]1CCCN1C(=O)c1ccc(OC(F)(F)F)cc1,.,.,.,.,4.5,.,.
CCCCN(C)C(=O)c1cc2cc3ccc(OC)cc3nc2o1,-4.1,15.1,78.0*,-1.1,3.9,3.0,2.1
COc1ccc(-c2cn3cccnc3n2)cc1NS(=O)(=O)c1ccccc1,3.7,14.3,15.0,-4.3,-7.1,.,.
Cc1ccc(-c2nc3cc(N)ccc3o2)cc1,1.8,19.7,10.8,-0.6,11.9,.,.
